Laboratory results: PubChem BioAssay (EPA / NIEHS)
Results filed as inconclusive are left out. Calls of active or inactive are those of the source. The calls were made as follows, unless noted: active = hit-call score of the fitted dose curve at least 0.9, where 1 is the maximum; inconclusive = response in the unintended direction; inactive = score below 0.9.

Tests used:
[1] = target: Nuclear receptor subfamily 1 group I member 2 (Homo sapiens) (UniProt O75469); assay: ATG_PXR_TRANS: Attagene TRANS-FACTORIAL HepG2 Assay for human Pregnane X Receptor (PXR) (AID 2283008)
Summary of the method: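 Multiplexed TRANS reporter panel in HepG2; this component tracks PXR-Gal4-driven reporter mRNA after 24 h dosing, measured by RT-PCR with capillary electrophoresis fluorescence, fitted against DMSO.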

[2] = target: human RAR-related Orphan Receptor beta (RORb), RORB (gene 6096) (UniProt Q92753); assay: ATG_RORb_TRANS: Attagene TRANS-FACTORIAL HepG2 Assay for human RAR-related Orphan Receptor beta (RORb) (AID 2283010)
Summary of the method: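 Multiplexed transcription-factor reporter assay: HepG2 cells transiently carrying NR-Gal4/GAL4-UAS constructs, 24 h treatment, mRNA quantified by RT-PCR plus capillary electrophoresis fluorescence; activity scored as induction over DMSO.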

[3] = target: human RAR-related Orphan Receptor gamma (RORg), RORC (gene 6097) (UniProt P51449); assay: ATG_RORg_TRANS: Attagene TRANS-FACTORIAL HepG2 Assay for human RAR-related Orphan Receptor gamma (RORg) (AID 2283011)
Summary of the method: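 Chimeric RORg-Gal4 transactivation in transfected HepG2; 24 h exposure; RT-PCR/capillary electrophoresis readout of reporter mRNA, DMSO baseline.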

[4] = target: human Retinoid X Receptor beta (RXRb), RXRB (gene 6257) (UniProt P28702); assay: ATG_RXRb_TRANS: Attagene TRANS-FACTORIAL HepG2 Assay for human Retinoid X Receptor beta (RXRb) (AID 2283013)
Summary of the method: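 After a 24 h incubation with test chemical, transfected HepG2 cells carrying NR-Gal4 fusions and GAL4-UAS reporter transcription units yield RNA whose reporter cDNA is FAM-labelled, HpaI-cut and sized by capillary electrophoresis; increases over DMSO are scored.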

[5] = target: human Thyroid Receptor alpha (THRa1), THRA (gene 7067) (UniProt P10827); assay: ATG_THRa1_TRANS: Attagene TRANS-FACTORIAL HepG2 Assay for human Thyroid Receptor alpha (THRa1) (AID 2283014)
Summary of the method: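 Measured here is mRNA from a GAL4-UAS reporter in transfected HepG2 cells carrying a Gal4-fused receptor, 24 h post-dose. DMSO served as negative control and baseline.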

[6] = read-out: E-selectin (Homo sapiens) (UniProt P16581); assay: BSK_3C_Eselectin: BioMAP Diversity Plus: 3C Assay for Eselectin Biomarker Activity (AID 2283015; active = hit-call score of the fitted dose curve at least 0.9, where 1 is the maximum; inactive = score below 0.9); details: primary human endothelial cells (HUVEC); actives raise or lower the signal
Summary of the method: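 Endpoint derived by bidirectional fitting against DMSO vehicle; signal is ELISA-detected E-selectin from primary HUVEC at 24 h post-dosing, with parallel SRB staining (0.1% SRB, 560 nm) flagging cytotoxicity.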

[7] = read-out: Interleukin-1 alpha (IL1a), IL1A (gene 3552); assay: BSK_BE3C_IL1a: BioMAP Diversity Plus: BE3C Assay for Interleukin-1 alpha (IL1a) Biomarker Activity (AID 2283016; active = hit-call score of the fitted dose curve at least 0.9, where 1 is the maximum; inactive = score below 0.9); details: primary human bronchial epithelial cells; actives raise or lower the signal
Summary of the method: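 Measured in human lung primary bronchial epithelial cells: IL-1a by ELISA at 24 h after dosing, with bidirectional fitting against DMSO.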

[8] = read-out: Monocyte Chemoattractant Protein-1 (MCP1), CCL2 (gene 6347); assay: BSK_3C_MCP1: BioMAP Diversity Plus: 3C Assay for Monocyte Chemoattractant Protein-1 (MCP1) Biomarker Activity (AID 2283017; active = hit-call score of the fitted dose curve at least 0.9, where 1 is the maximum; inactive = score below 0.9); details: primary human endothelial cells (HUVEC); actives raise or lower the signal
Summary of the method: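 Using human vascular primary endothelium, researchers measured MCP-1 by ELISA 24 h after treatment, with DMSO serving as negative control for bidirectional fitting.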

[9] = target: human Retinoic Acid Receptor gamma (RARg), RARG (gene 5916) (UniProt P13631); assay: ATG_RARg_TRANS: Attagene TRANS-FACTORIAL HepG2 Assay for human Retinoic Acid Receptor gamma (RARg) (AID 2283009)
Summary of the method: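 Gain-of-signal relative to DMSO is reported from fluorescent capillary electrophoresis of RT-PCR reporter products. These came from HepG2 cells expressing transfected RARg-GAL4 chimeras with UAS reporters, harvested 24 h after dosing.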

[10] = target: Retinoic acid receptor RXR-alpha (Homo sapiens) (UniProt P19793); assay: ATG_RXRa_TRANS: Attagene TRANS-FACTORIAL HepG2 Assay for human Retinoid X Receptor alpha (RXRa) (AID 2283012)
Summary of the method: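 Chimeric NR-GAL4 trans-activation in HepG2, 24 h treatment; reporter transcripts quantified by fluorescence on capillary electrophoresis, analysed for upward change from DMSO.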

Measured: AC50

Chain of Nuclear receptor subfamily 1 group I member 2 (Homo sapiens) (O75469 whole entry, looked up, the tested form may be a part): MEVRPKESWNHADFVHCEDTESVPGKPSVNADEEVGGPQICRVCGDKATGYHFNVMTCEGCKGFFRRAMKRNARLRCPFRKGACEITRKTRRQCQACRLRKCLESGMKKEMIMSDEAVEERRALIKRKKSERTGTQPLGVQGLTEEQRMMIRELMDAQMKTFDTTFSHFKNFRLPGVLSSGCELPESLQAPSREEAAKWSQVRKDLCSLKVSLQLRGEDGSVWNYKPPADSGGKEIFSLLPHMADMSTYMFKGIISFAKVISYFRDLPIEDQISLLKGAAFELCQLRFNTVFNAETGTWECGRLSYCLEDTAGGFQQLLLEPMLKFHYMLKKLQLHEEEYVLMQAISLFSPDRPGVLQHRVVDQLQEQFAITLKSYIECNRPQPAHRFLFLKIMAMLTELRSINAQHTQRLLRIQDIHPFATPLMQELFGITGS
Chain of human RAR-related Orphan Receptor gamma (RORg), RORC (gene 6097) (P51449 whole entry, looked up, the tested form may be a part): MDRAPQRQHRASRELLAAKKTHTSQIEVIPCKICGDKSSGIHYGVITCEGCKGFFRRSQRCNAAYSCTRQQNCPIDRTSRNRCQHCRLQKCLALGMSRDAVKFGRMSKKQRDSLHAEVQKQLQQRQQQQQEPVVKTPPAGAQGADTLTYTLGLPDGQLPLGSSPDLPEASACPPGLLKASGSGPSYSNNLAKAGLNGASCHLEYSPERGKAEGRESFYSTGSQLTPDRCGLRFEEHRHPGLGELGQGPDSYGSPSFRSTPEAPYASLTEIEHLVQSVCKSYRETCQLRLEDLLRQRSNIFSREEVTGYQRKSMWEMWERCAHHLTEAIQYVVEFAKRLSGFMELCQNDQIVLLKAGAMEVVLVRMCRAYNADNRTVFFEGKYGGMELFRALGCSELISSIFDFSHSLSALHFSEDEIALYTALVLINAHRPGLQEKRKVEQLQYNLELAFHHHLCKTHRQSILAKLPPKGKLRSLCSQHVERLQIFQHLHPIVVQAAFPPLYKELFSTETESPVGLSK
Chain of human Thyroid Receptor alpha (THRa1), THRA (gene 7067) (P10827 whole entry, looked up, the tested form may be a part): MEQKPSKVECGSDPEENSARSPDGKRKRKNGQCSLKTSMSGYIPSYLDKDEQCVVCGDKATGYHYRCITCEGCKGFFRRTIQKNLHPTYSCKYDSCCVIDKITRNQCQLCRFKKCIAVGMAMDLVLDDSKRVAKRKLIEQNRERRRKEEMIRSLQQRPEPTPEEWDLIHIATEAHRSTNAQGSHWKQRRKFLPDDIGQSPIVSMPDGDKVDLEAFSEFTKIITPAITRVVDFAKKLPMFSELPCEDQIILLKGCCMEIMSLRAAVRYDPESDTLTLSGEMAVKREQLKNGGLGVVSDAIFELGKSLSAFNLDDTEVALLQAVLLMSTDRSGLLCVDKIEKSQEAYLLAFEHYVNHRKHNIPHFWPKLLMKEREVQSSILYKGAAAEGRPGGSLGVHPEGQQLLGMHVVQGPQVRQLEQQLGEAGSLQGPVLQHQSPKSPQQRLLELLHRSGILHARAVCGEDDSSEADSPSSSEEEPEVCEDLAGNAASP
Chain of human Retinoic Acid Receptor gamma (RARg), RARG (gene 5916) (P13631 whole entry, looked up, the tested form may be a part): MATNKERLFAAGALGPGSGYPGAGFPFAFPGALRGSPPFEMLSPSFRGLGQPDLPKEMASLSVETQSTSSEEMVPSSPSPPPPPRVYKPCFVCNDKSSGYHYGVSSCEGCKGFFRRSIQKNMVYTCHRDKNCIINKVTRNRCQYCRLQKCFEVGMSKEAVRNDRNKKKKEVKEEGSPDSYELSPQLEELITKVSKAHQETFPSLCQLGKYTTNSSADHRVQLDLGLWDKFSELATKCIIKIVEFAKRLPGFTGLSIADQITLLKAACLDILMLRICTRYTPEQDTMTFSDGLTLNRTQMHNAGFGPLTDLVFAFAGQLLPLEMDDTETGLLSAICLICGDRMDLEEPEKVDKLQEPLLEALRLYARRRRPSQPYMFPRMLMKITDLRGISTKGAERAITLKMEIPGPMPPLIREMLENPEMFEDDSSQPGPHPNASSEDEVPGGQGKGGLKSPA
Chain of human Retinoid X Receptor beta (RXRb), RXRB (gene 6257) (P28702 whole entry, looked up, the tested form may be a part): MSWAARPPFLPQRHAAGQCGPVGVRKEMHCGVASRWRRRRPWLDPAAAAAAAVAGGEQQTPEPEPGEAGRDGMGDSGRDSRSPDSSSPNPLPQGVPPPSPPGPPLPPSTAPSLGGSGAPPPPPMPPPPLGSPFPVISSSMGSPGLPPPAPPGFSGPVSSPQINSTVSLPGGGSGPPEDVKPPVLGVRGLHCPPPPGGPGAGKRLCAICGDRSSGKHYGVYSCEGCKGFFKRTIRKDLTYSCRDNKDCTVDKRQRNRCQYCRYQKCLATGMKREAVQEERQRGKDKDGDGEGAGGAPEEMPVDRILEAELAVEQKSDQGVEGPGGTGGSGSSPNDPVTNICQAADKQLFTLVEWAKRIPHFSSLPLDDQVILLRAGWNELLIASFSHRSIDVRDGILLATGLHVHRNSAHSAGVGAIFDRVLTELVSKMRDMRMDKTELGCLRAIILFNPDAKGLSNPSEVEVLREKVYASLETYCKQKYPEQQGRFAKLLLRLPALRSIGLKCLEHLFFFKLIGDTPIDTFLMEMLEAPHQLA
Chain of Retinoic acid receptor RXR-alpha (Homo sapiens) (P19793 whole entry, looked up, the tested form may be a part): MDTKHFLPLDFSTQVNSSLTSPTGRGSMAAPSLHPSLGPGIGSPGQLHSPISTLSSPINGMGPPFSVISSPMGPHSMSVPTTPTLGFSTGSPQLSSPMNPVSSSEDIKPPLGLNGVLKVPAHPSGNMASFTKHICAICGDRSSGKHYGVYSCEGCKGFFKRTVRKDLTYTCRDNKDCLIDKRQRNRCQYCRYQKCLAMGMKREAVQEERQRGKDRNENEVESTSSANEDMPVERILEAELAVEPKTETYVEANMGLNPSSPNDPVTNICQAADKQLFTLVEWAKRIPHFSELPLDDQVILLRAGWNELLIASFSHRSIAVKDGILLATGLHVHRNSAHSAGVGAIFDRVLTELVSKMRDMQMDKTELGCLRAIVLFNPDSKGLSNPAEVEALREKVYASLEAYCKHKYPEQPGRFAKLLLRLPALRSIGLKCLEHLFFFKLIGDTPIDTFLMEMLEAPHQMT
Chain of E-selectin (Homo sapiens) (P16581 whole entry, looked up): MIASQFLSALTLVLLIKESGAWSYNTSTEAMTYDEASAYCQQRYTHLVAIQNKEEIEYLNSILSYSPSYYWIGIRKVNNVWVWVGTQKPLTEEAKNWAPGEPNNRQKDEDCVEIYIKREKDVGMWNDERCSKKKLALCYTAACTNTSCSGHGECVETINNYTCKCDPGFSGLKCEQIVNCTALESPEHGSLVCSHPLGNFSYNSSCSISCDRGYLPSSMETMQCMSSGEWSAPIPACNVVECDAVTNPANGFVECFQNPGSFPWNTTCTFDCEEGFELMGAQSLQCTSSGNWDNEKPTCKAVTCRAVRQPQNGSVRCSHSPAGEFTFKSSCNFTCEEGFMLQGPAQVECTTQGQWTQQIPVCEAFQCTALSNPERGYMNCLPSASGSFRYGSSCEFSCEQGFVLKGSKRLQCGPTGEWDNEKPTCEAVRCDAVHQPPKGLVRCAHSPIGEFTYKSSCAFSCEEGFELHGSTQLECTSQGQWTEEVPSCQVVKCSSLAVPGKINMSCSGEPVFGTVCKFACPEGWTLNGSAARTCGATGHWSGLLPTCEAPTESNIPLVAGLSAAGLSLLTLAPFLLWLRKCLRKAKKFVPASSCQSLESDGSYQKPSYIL
Chain of human RAR-related Orphan Receptor beta (RORb), RORB (gene 6096) (Q92753 whole entry, looked up, the tested form may be a part): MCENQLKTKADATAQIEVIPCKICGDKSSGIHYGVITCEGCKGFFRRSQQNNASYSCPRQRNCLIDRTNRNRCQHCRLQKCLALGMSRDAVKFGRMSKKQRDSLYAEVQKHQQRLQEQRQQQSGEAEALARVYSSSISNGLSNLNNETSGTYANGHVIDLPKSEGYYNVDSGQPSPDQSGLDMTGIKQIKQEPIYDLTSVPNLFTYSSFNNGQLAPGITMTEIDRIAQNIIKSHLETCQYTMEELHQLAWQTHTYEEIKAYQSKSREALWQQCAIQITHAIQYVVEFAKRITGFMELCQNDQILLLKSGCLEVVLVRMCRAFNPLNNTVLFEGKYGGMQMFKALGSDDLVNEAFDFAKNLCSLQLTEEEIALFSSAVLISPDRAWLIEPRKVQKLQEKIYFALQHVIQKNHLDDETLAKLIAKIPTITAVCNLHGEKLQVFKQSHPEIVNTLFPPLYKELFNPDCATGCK

COP(=S)(OC)SCn1nnc2ccccc2c1=O
not listed: [9] | [10]
inactive: all other assays above

Cc1c(COC(=O)[C@@H]2[C@H](/C=C(\Cl)C(F)(F)F)C2(C)C)cccc1-c1ccccc1
not listed: [10]
inactive: all other assays above

CCCC(=NOCC)C1=C(O)CC(CC(C)SCC)CC1=O (configuration not stated)
inactive: [1] | [9] | [2] | [6] | [7] | [8]

CNC(=O)Oc1cccc2ccccc12
not listed: [10]
inactive: all other assays above

CCSC(=O)N1CCCCCC1
active: [1] 84.4 µM
not listed: [5] | [10]
inactive: all other assays above

COc1ccc(-c2ccccc2)cc1NNC(=O)OC(C)C
inactive: [1] | [2] | [4] | [6] | [7] | [8]

CCCCC(O)(Cn1cncn1)c1ccc(Cl)cc1Cl (configuration not stated)
inactive: [1] | [3] | [10] | [6] | [7] | [8]

CC(C)N1C(=O)c2ccccc2NS1(=O)=O
inactive: [1] | [3] | [4] | [6] | [7] | [8]

CC(C)NC(=O)N1CC(=O)N(c2cc(Cl)cc(Cl)c2)C1=O
active: [1] 10.6 µM
inactive: [7] | [8]

O=C(O)c1c(Cl)ccc2cc(Cl)cnc12
inactive: [5] | [6] | [7] | [8]

N#Cc1c(Cl)cccc1Cl
active: [1] 72.3 µM
not listed: [2] | [3] | [9]
inactive: all other assays above

COCC(=O)N(c1c(C)cccc1C)C(C)C(=O)OC (configuration not stated)
inactive: [1] | [6] | [7] | [8]

CCOc1nc(F)cc2nc(S(=O)(=O)Nc3c(Cl)cccc3Cl)nn12
active: [8] 33.2 µM
not listed: [2] | [9] | [10]
inactive: all other assays above

COCC(C)N(C(=O)CCl)c1c(C)csc1C (configuration not stated)
inactive: [1] | [3] | [5] | [6] | [7] | [8]

COC(=O)NC(=S)Nc1ccccc1NC(=S)NC(=O)OC
active: [6] 5.15 µM
not listed: [3] | [4] | [9]
inactive: all other assays above

CCCCOCN(C(=O)CCl)c1c(CC)cccc1CC
active: [6] 19.3 µM | [7] 36.5 µM | [8] 30.2 µM
inactive: [1] | [2] | [4] | [5]

CC(C)N1C(=O)N(c2ccccc2)CSC1=NC(C)(C)C
inactive: [1] | [2] | [3] | [5] | [7]
active: [6] 16 µM | [8] 31.3 µM

N#Cc1c[nH]cc1-c1cccc2c1OC(F)(F)O2
active: [4] 1.68 µM | [8] 20 µM
not listed: [2] | [9]
inactive: all other assays above

CN=C=S
active: [6] 11.7 µM
inactive: [1] | [3] | [5] | [7] | [8]

Cc1ccc(N=CN(C)C=Nc2ccc(C)cc2C)c(C)c1
active: [6] 33 µM | [7] 35.1 µM | [8] 36 µM
inactive: [1]

CC(C)Nc1nc(Cl)nc(NC(C)C)n1
inactive: [1] | [4] | [5] | [6] | [7] | [8]

OC(c1ccc(Cl)cc1)(c1ccc(Cl)cc1)C(Cl)(Cl)Cl
active: [6] 13.8 µM | [7] 15.1 µM | [8] 29.3 µM
inactive: [1] | [4]

CNC(=O)N(C)c1nnc(C(C)(C)C)s1
inactive: [1] | [3] | [6] | [7] | [8]

CS(=O)(=O)c1ccc(C(=O)C2C(=O)CCCC2=O)c([N+](=O)[O-])c1
not listed: [2] | [9]
inactive: all other assays above

CC(C)C1(C)N=C(c2ncccc2C(=O)O)NC1=O (configuration not stated)
inactive: [2] | [3] | [6] | [7] | [8]

N#CN=C1SCCN1Cc1ccc(Cl)nc1
inactive: [1] | [2] | [4] | [6] | [7] | [8]

CCNC(=O)NC(=O)C(C#N)=NOC
not listed: [1] | [4] | [9]
inactive: all other assays above

C=CCOC(=O)C(C)(C)OC(=O)c1cc(-n2c(=O)cc(C(F)(F)F)n(C)c2=O)ccc1Cl
inactive: [1] | [5] | [6] | [7] | [8]

Cc1cc(C)nc(Nc2ccccc2)n1
not listed: [3] | [9] | [10]
inactive: all other assays above

Cn1c(-c2ccccc2)cc(-c2ccccc2)[n+]1C
inactive: [4] | [7]
active: [6] 1.56 µM | [8] 5.41 µM

Clc1nc(Cl)nc(Nc2ccccc2Cl)n1
inactive: [1] | [5] | [6] | [7] | [8]

Nc1cnn(-c2ccccc2)c(=O)c1Cl
inactive: [2] | [10] | [5] | [6] | [7] | [8]

COC(=O)c1c(C(F)F)nc(C(F)(F)F)c(C2=NCCS2)c1CC(C)C
inactive: [4] | [6] | [7] | [8]
active: [1] 0.431 µM

Clc1cccc(C(Cl)(Cl)Cl)n1
not listed: [2] | [9] | [10]
inactive: all other assays above

COC(=O)NS(=O)(=O)c1ccc(N)cc1
inactive: [1] | [3] | [6] | [7] | [8]

Nc1c(Cl)c(Cl)nc(C(=O)O)c1Cl
inactive: [3] | [4] | [5] | [6] | [7] | [8]

CCOP(=O)(OCC)Oc1nc(Cl)c(Cl)cc1Cl
inactive: [1] | [3] | [4] | [6] | [7] | [8]

CN/C(=N\[N+](=O)[O-])NCc1cnc(Cl)s1
inactive: [1] | [5] | [6] | [7] | [8]

CO/N=C(/C1=NOCCO1)c1ccccc1Oc1ncnc(Oc2ccccc2Cl)c1F
active: [6] 6.21 µM | [8] 20.1 µM
inactive: [1] | [3] | [4] | [5] | [7]

O=C1C2CC=CCC2C(=O)N1SC(Cl)(Cl)Cl (configuration not stated)
active: [7] 11.2 µM
not listed: [3] | [9] | [10]
inactive: all other assays above

COP(=S)(OC)Oc1ccc([N+](=O)[O-])c(C)c1
active: [8] 30.8 µM
not listed: [3] | [9] | [10]
inactive: all other assays above
